From PubChem BioAssay AID1671194 (National Center for Advancing Translational Sciences (NCATS), 2021)
Among all 140,000 compounds or so, about 240 (0.17%) were called active. Roughly 9% stayed inconclusive and do not appear here. Calls come from the whole dose curve; as a rule, active = well fitted inhibition curve with a large enough effect; inconclusive = small, poorly fitted or top-dose-only effect; inactive = no such curve, though single readings can be large or run the other way. The list comes from a sample in which actives are over-represented; it also holds similar structures and randomly drawn compounds. Entries that show only a call come without a potency.

Test: Primary qHTS assay for inhibitors of alpha-synuclein gene (SNCA) expression; note: nearly all actives have a fitted effect of over 45% in size
Conditions: HEK-293 SNCA-luciferase knock-in, luminescence, 24 h; series mostly up to 57.2 µM
Potency is the fitted concentration of half-maximal effect.

| Structure (SMILES) | Potency |
| --- | --- |
| COc1ccc(CC(=O)NC2CCN(c3cc(-c4ccccc4)[nH]n3)CC2)cc1 | inactive |
| CCOc1ccccc1C(=O)Nc1ccc2c(c1)N(C)C(=O)c1ccccc1S2 | inactive |
| CCOC(=O)C1CCCN(C(=O)c2ccc3oc(-c4ccccn4)nc3c2)C1 (stereo not given) | inactive |
| Cc1ccc(-c2noc([C@@H]3C[C@@H](O)CN3Cc3cccc(C#N)c3)n2)cc1F | inactive |
| Cc1ccc(S(=O)(=O)N2CCC3(CC2)C(=O)N(CC(=O)NC(C)C)CN3c2ccccc2)cc1 | inactive |
| CCN1CCN(C(=O)c2ccc3nnc(-c4ccc(OC(F)(F)F)cc4)n3c2)CC1 | inactive |
| COCCNC(=O)c1nc2sccn2c1-c1cccc(OC)c1 | inactive |
| Cc1ccccc1C(=O)N1CCC2(CC1)CCN(Cc1cccs1)c1ccccc1O2 | inactive |
| COCC(=O)N1CC(C(=O)NCCc2ccccn2)C2(CCOCC2)C1 (stereo not given) | inactive |
| Cc1ccc(-c2ccccc2CN2CCN(C(=O)NC(C)C)CC2)cc1Cl | inactive |
| O=C(c1ccccc1C1CCNC1)N1CCN(C/C=C/c2ccccc2)CC1 (stereo not given) | inactive |
| O=C(C1CCC1)N1CCC(O)(c2csc(CN3CCc4ccccc4C3)n2)CC1 | inactive |
| COc1cccc(-c2cccc(C(=O)N3CCCC3C(=O)NCc3ccccc3Cl)c2)c1 (stereo not given) | inactive |
| CC(=O)Nc1cccc(-c2cn(C)c(=O)n3cc(COc4ccnn4C)nc23)c1 | inactive |
| Cc1cccc(CN2CCC3(Cc4ccccc4CNC3=O)C2)c1 (stereo not given) | inactive |
| CCOc1ccc(NC(=O)CSc2ncnc3c2sc2ccccc23)cc1 | inactive |
| COc1ccccc1NC(=O)Cn1c(-c2ccc(F)cc2)nc(C)c(CCO)c1=O | inactive |
| c1cc(-c2nc3ccncc3[nH]2)ccn1 | inactive |
| Cc1ccccc1CN1Cc2nc(NCc3ccncc3)ccc2OCC1=O | inactive |
| Cc1ccccc1NC(=O)c1cc2cn(C(C)C)cc2s1 | inactive |
| O=[S+]([O-])(c1ccccc1)N1CC2(CCCCN2Cc2cccnc2)Cc2ccccc21 (stereo not given) | inactive |
| Cc1nn2c(c1-c1ccccc1-c1ccccc1)N(CC1CC1)CCC2 | 2510 nM (active) |
| CCN1C(=O)C2CC3(CCN(C(=O)c4nccn4C)CC3)CN2C1=O (stereo not given) | inactive |
| O=S(=O)(c1ccccc1)N1CCC(F)(c2nc(Cc3ccccc3)no2)CC1 | inactive |
| CCCn1c(NCc2ccccc2F)nc2ccccc21 | inactive |
